Experiment [1] in a line: qHTS assay to test for compound auto fluorescence at 535 nm (green) in HEK293 cells (AID 720680). In general terms: Quantitative high-throughput screening tests each substance at several concentrations.
Experiment [2] in a line: qHTS assay to test for compound auto fluorescence at 460 nm (blue) in HEK293 cell free culture (AID 720681). The method in brief:
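Blue fluorescence (Ex 405/Em 460 nm, triamterene-equivalent) was read immediately after pin transfer of compound or DMSO into medium (DMEM, 10% FBS) without cells.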

A short description of experiment [3]: qHTS assay to test for compound auto fluorescence at 535 nm (green) in HEK293 cell free culture (AID 720682). An outline of the steps: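 Steps: dispense DMEM/10% FBS into empty wells; pin in compound or DMSO; measure fluorescence at 485/535 nm. Values are fluorescein equivalents.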
A short description of experiment [4]: qHTS assay to test for compound auto fluorescence at 590 nm (red) in HEK293 cell free culture (AID 720683). The method in brief: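 Red-channel autofluorescence of compounds in culture medium (DMEM, 10% FBS), no cells, measured at 540/590 nm. Rose Bengal sodium is the reference fluorophore for equivalence.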
A short description of experiment [5]: qHTS assay to test for compound auto fluorescence at 590 nm (red) in HepG2 cell free culture (AID 720684). An outline of the steps:
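Cell-free; medium MEM + 10% FBS; compound or DMSO added by pintool; read Ex 540/Em 590 nm; Rose Bengal sodium as red reference fluorophore.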

Experiment [6] in a line: qHTS assay to test for compound auto fluorescence at 460 nm (blue) in HepG2 cell free culture (AID 720685). An outline of the steps:
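Cell-free plates of MEM plus 10% FBS received 23 nL compound or DMSO vehicle; blue-channel (405/460 nm) intensity scored against triamterene as reference fluorophore.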

Experiment [7] in a line: qHTS assay to test for compound auto fluorescence at 535 nm (green) in HepG2 cell free culture (AID 720686).
The nature of experiment [8]: qHTS assay to test for compound auto fluorescence at 460 nm (blue) in HepG2 cells (AID 720687). The method in brief: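 Blue-channel autofluorescence (Ex/Em 405/460 nm, triamterene-equivalent) was measured after 1 hr compound exposure at 37 C, 5% CO2. Cells were HepG2, plated overnight at 37 C in MEM plus 10% FBS.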
Experiment [9] deals with Glucocorticoid receptor (Homo sapiens) (UniProt P04150). The experiment can be described thus: qHTS assay to identify small molecule antagonists of the glucocorticoid receptor (GR) signaling pathway (AID 720692; active = well fitted inhibition curve with a large enough effect in the signal ratio in the repeat runs, not every such curve was filed as active; the % refers to the signal ratio). The method in brief: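 In a 1536-well cell format, compounds were added 4 h after seeding GR-bla HeLa cells, together with dexamethasone at 5 nM final; reporter activity was measured by FRET-substrate fluorescence following 18 h at 37 C.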

The nature of experiment [10]: qHTS assay to identify small molecule antagonists of the glucocorticoid receptor (GR) signaling pathway - cell viability counter screen (AID 720693). Also: nearly all actives have a fitted effect of over 55% in size.
Experiment [11] can be described thus: qHTS assay to identify small molecule antagonists of the androgen receptor (AR) signaling pathway - cell viability counter screen (AID 743033; also: nearly all actives have a fitted effect of over 45% in size).
The nature of experiment [12]: qHTS assay to identify small molecule antagonists of the androgen receptor (AR) signaling pathway using the MDA cell line - cell viability counter screen (AID 743041; also: nearly all actives have a fitted effect of over 45% in size). The method in brief:
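Viability read by CellTiter-Fluor fluorescence in the same wells as the antagonist screen, added after 15.5 h of a 16 h, 37C exposure. Human breast carcinoma MDA-kb2 AR-luc cells, compounds co-dosed with agonist R1881.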

Experiment [13] can be described thus: qHTS assay to identify small molecule antagonists of the thyroid receptor (TR) signaling pathway - cell viability counter screen (AID 743064). Also: nearly all actives have a fitted effect of over 50% in size. Also: potency is read from the fitted curve at half-maximal effect. The method in brief: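 Plate GH3.TRE-Luc cells; incubate 4 h at 37 °C; add compound, then T3 to 1 nM final; incubate 23.5 h; add CellTiter-Fluor; incubate 30 min at 37 °C, 5% CO2; read fluorescence.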
Experiment [14] is described as follows: qHTS assay for identifying genotoxic compounds that show differential cytotoxicity against isogenic chicken DT40 cell lines with known DNA damage response pathways - wild type cell line (AID 743012). Also: nearly all actives have a fitted effect of over 60% in size. Also: potency is read from the fitted curve at half-maximal effect. The method in brief:
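Viability of DNA repair-proficient chicken DT40 cells was assessed by CellTiter-Glo luminescence following 40 h compound exposure at 37 C/5% CO2.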

Experiment [15] is described as follows: qHTS assay for identifying genotoxic compounds that show differential cytotoxicity against isogenic chicken DT40 cell lines with known DNA damage response pathways - Rev3 mutant cell line (AID 743014). Also: nearly all actives have a fitted effect of over 55% in size. Also: potency is read from the fitted curve at half-maximal effect.
Experiment [16] can be described thus: qHTS assay for identifying genotoxic compounds that show differential cytotoxicity against isogenic chicken DT40 cell lines with known DNA damage response pathways - Rad54/Ku70 mutant cell line (AID 743015). Also: nearly all actives have a fitted effect of over 60% in size. Also: potency is read from the fitted curve at half-maximal effect.
Experiment [17] has as its target Androgen receptor (Homo sapiens) (UniProt P10275). Put plainly: qHTS assay to identify small molecule agonists of the androgen receptor (AR) signaling pathway (AID 743036; active = well fitted activation curve with a large enough effect in the signal ratio in the repeat runs, with a control signal flat, not every such curve was filed as active; the % refers to the signal ratio). An outline of the steps: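 Reporter line: GeneBLAzer AR-UAS-bla-GripTite (HEK293). Steps: plate cells, 4 h rest, add compounds, 16 h at 37C, add LiveBLAzer B/G substrate, 2 h at RT, read fluorescence.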

For experiment [18] the target is unchanged. Put plainly: qHTS assay to identify small molecule agonists of the androgen receptor (AR) signaling pathway using the MDA cell line (AID 743040; also: nearly all actives have a fitted effect of over 20% in size). An outline of the steps:
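Luciferase agonist assay: 16 h compound exposure at 37C without CO2 in MDA-kb2 AR-luc cells, whose MMTV promoter responds to both AR and GR. Luminescence measured after 30 min room-temperature incubation with ONE-Glo.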

For experiment [19] the target is unchanged. The experiment can be described thus: qHTS assay to identify small molecule antagonists of the androgen receptor (AR) signaling pathway using the MDA cell line (AID 743042; also: nearly all actives have a fitted effect of over 55% in size). The method in brief:
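Antagonist mode: compounds plus R1881 agonist added to MDA-kb2 AR-luc cells, incubated 16 h at 37C. Luciferase reporter luminescence quantified, with multiplexed CellTiter-Fluor readout for cell viability.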

Values without a mark were called inactive. Records with an inconclusive call do not appear. The source made the active and inactive calls. Unless noted, calls follow the shape of the dose curve; as a rule, active = well fitted curve in the direction sought with a large enough effect in the repeat runs; inconclusive = weak or mixed curves; inactive = no such curve, though single readings can be large; an effect the other way counts as inactive or inconclusive.
% is scaled to controls: 0 for no effect and ±100 for the full control effect.

Androgen receptor (Homo sapiens), sequence (P10275 whole entry, looked up): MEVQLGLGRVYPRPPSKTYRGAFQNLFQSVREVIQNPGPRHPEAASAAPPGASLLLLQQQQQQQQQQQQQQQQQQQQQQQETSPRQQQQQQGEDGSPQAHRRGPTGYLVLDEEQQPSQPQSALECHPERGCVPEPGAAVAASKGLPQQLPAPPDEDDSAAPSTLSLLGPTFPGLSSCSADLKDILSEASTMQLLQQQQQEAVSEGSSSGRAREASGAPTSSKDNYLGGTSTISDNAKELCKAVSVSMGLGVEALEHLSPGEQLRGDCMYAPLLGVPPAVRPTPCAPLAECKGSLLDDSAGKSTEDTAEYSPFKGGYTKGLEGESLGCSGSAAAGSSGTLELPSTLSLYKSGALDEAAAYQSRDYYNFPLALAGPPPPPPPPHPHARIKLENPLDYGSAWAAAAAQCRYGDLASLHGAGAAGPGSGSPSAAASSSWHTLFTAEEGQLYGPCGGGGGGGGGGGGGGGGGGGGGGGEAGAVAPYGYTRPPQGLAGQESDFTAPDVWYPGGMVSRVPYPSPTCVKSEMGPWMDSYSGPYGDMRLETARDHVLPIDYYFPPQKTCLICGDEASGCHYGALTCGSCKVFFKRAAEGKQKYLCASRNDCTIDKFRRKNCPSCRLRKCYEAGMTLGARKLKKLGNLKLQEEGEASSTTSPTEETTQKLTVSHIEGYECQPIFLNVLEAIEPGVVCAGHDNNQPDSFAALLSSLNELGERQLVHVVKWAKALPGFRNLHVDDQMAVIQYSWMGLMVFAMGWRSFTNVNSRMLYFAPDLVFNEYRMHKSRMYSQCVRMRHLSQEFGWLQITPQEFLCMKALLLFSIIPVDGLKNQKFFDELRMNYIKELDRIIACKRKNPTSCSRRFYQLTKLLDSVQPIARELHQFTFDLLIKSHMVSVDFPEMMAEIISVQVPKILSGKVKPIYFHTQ
Glucocorticoid receptor (Homo sapiens), sequence (P04150 whole entry, looked up): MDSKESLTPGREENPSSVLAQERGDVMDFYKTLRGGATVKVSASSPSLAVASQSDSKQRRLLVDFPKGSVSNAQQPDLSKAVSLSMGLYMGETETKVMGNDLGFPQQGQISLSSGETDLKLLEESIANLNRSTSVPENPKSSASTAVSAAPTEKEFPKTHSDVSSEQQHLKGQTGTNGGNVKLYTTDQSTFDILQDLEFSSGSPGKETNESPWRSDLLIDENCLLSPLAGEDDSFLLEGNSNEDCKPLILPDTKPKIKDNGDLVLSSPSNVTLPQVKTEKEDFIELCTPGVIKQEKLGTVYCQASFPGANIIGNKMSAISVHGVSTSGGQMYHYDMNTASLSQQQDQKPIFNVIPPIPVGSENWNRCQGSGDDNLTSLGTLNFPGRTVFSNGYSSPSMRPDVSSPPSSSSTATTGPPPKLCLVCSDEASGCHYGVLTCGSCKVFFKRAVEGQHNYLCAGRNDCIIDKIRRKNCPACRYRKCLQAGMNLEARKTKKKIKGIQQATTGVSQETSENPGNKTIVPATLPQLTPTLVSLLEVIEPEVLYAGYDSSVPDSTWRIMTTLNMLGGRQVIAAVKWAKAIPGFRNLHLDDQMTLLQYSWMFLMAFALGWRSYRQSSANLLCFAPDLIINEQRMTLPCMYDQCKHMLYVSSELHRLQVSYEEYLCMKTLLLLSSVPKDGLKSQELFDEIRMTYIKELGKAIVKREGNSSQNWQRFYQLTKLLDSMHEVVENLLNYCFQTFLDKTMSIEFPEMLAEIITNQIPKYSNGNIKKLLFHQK

With `CS(C)=O`, the outcome in experiment [1], in experiment [3], in experiment [4], in experiment [5], in [6] and in experiment [7] was inactive. Also, the result in experiment [8] was inactive. Moreover, the Potency result in experiment [2], in experiment [9], in [10], in experiment [11], in [12] and in experiment [13] was “inactive” in each case.
For the compound `CC1(C)CC(O)CC(C)(C)N1[O]`, the call in experiment [1], in [3], in [4], in [5], in [6] and in experiment [7] was inactive. Further, the compound was classed as inactive in [8]. The Potency entry in experiment [2], in experiment [10], in experiment [14], in experiment [15], in experiment [16] and in [12] was “inactive” throughout. In addition, the Potency result in experiment [13] was “inactive”.
Consider `Cc1cc(C)c(C)c(O)c1`, for which the result in experiment [1], in [3], in experiment [4], in [5], in experiment [6] and in experiment [7] was inactive. Also, in experiment [8], the outcome was inactive. For the same compound, the Potency entry in [2], in experiment [10], in experiment [14], in experiment [15], in [16] and in [11] was “inactive” each time. In addition, the Potency result in experiment [12] and in [13] was “inactive” in each case.
On to `O=S(=O)(O)c1cc(Cl)c(Cl)cc1Cl`, for which the compound was called inactive in experiment [1], in experiment [3], in experiment [4], in experiment [5], in experiment [6] and in experiment [7]. Further, the compound was classed as inactive in [8], in experiment [17] and in experiment [18]. The Potency entry in experiment [2], in [10], in experiment [14], in [16], in experiment [11] and in experiment [12] was “inactive” in each case. Also, the Potency result in experiment [19] and in [13] was “inactive” throughout.
Regarding `NC(=O)c1cc[n+](CC2=C(C(=O)[O-])N3C(=O)[C@@H](NC(=O)Cc4cccs4)[C@H]3SC2)cc1`, the fluorescence, % of fluorescein in [1] is 0.0094% [at 18.6 µM]. The fluorescence, % of fluorescent control in [2] was 0.628% [at 18.6 µM]; in [4], 0.0033% [at 18.6 µM]; in [6] it was 0.491% [at 18.6 µM]; in experiment [8], 0.406% [at 18.6 µM]. Also, in [3], the activity change is 0.0615% [at 18.6 µM]. Moreover, the fluorescence, % of Rose Bengal in experiment [5] was 0.512% [at 18.6 µM]. Further, the fluorescence, % of fluorescein control in [7] was -0.0061% [at 18.6 µM]. Also, the Potency result in experiment [10], in experiment [14], in experiment [15], in [16] and in experiment [12] was “inactive” throughout.
`N#CCCCC(C#N)CCC#N` (stereo not drawn): the compound was classed as inactive in experiment [1], in experiment [3], in [4], in [5], in experiment [6] and in experiment [7]. The compound was classed as inactive in experiment [8]. The Potency entry in experiment [2], in experiment [10], in experiment [14], in experiment [15], in [16] and in experiment [11] was “inactive” each time. Further, the Potency result in [12] and in experiment [13] was “inactive” each time.
As to `CCCCCCCCOCCCN`, the outcome in experiment [1], in experiment [3], in experiment [4], in experiment [5], in [6] and in [7] was inactive. Moreover, the outcome in experiment [8] and in [18] was inactive. Besides, the Potency entry in experiment [2], in [10], in experiment [11], in [12] and in experiment [19] was “inactive” throughout. For the same compound, the Potency was 4.33 µM (active) in experiment [14], 6.86 µM (active) in experiment [15], 6.86 µM (active) in [16] and 13.7 µM (active) in experiment [13].
Regarding `Cc1c(-c2cccnc2)c2ccccc2n1CCCCC(=O)O`, the call in experiment [1], in experiment [3], in experiment [4], in experiment [5], in experiment [6] and in [7] was inactive. Moreover, the compound was called inactive in experiment [8]. Also, the Potency entry in [2], in experiment [10], in [14], in experiment [16], in experiment [11] and in experiment [12] was “inactive” throughout. Besides, the Potency result in experiment [13] was “inactive”. In [15], the Potency is 30.6 µM (active).
As for `O=Cc1ccc(Cl)c([N+](=O)[O-])c1`, the outcome in experiment [1], in experiment [3], in experiment [4], in [5], in experiment [6] and in experiment [7] was inactive. For the same compound, the compound was classed as inactive in [8]. For the same compound, the Potency result in experiment [2], in experiment [10], in experiment [11], in experiment [12] and in experiment [13] was “inactive” each time. Further, the Potency in [14] was 4.33 µM (active); in [15], 4.33 µM (active); in experiment [16], 3.06 µM (active).
Turning to `C[Si](C)(C)O[Si](C)(C)O[Si](C)(C)C`, the compound was called inactive in [1], in experiment [3], in experiment [4], in [5], in [6] and in experiment [7]. In addition, in [8], the compound was classed as inactive. Further, the Potency entry in [2], in experiment [10], in experiment [14], in experiment [15], in experiment [16] and in experiment [11] was “inactive” throughout. Further, the Potency result in [12] is “inactive”.
As to `CC(C)C/C=C(\C=O)c1ccccc1`, the call in experiment [1], in experiment [3], in [4], in experiment [5], in [6] and in experiment [7] was inactive. In addition, the outcome in experiment [8] was inactive. For the same compound, the Potency result in [2], in experiment [10], in experiment [14] and in experiment [12] was “inactive” throughout.
On to `CC(C)Cc1nccs1`, for which the compound was called inactive in experiment [1], in experiment [3], in experiment [4], in experiment [5], in experiment [6] and in experiment [7]. Besides, in experiment [8], the compound was classed as inactive. Further, the Potency result in [2], in experiment [10], in experiment [14], in experiment [15], in experiment [16] and in experiment [11] was “inactive” throughout. The Potency result in [12] and in [13] was “inactive” each time.
As for `COc1ccc(/C=C/S(=O)(=O)NC(=O)c2ccc(C)cc2Cl)cc1`, the result in experiment [1], in [3], in experiment [4], in experiment [5], in experiment [6] and in [7] was inactive. The result in experiment [8] was inactive. For the same compound, the Potency entry in [2], in experiment [10], in experiment [14], in experiment [15], in experiment [16] and in [12] was “inactive” throughout. In addition, the Potency result in [13] is “inactive”.
Turning to `OCC(O)c1ccccc1` (stereo not drawn), the compound was classed as inactive in experiment [1], in [3], in experiment [4], in experiment [5], in experiment [6] and in experiment [7]. Besides, in experiment [8], the call was inactive. The Potency result in [2], in experiment [10], in [14], in experiment [15], in experiment [16] and in [11] was “inactive” throughout. For the same compound, the Potency entry in [12] and in [13] was “inactive” throughout.
